# Measured values as given in PubChem BioAssay AID720724 (Broad Institute, 2013).
# Results with a measured potency or affinity are listed apart. Active and inactive are the calls of the source.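 The calls were made as follows: active = signal falls with a fitted half-maximal dose at most twice the top dose, in every run; inconclusive = steady partial drop, poor fit, or runs disagree; inactive = flat, rising or too weak in every run.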
# Assay: inhibitors of control Renilla luciferase reporter, dose response, counter-screen for Shn3 3'UTR targeting project, Clone20-Shn3RL cells, dual-Glo, cherry-pick, set 2 (AID 720724)
# Conditions: renilla luciferase luminescence, 24 h; series mostly up to 35 µM
row,Structure (SMILES),outcome
1,Cc1cccc(NS(=O)(=O)c2ccc(C3CCCCC3)cc2)c1,inactive
2,CC(C)Cn1c(N)c(C(=O)COC(=O)C2Cc3ccccc3CN2S(C)(=O)=O)c(=O)n(C)c1=O (stereo not drawn),inactive
3,Cc1cc(S(=O)(=O)NCc2ccncc2)c(C)cc1Br,inactive
4,Cc1ccc(-c2cn3cc(C)ccc3n2)cc1,inactive
5,CC(Oc1ccc(F)cc1)C(=O)N(CCC1=CCCCC1)c1c(N)n(Cc2ccccc2)c(=O)[nH]c1=O (stereo not drawn),inactive
6,CNc1ccccc1C(C)(C)c1cc(-c2cccc(OC)c2)no1,inactive
7,CCOC(=O)c1cn(CC(=O)Nc2cccc(Cl)c2C)nn1,inactive
8,O=C(O)c1cccc(COc2ccccc2Cl)c1,inactive
9,CCCn1c(C)cc(C(=O)CN2C(=O)c3ccccc3S2(=O)=O)c1C,inactive
10,OCCCNc1nccc(-c2cc(Nc3cccc(Cl)c3)ncn2)n1,inactive
11,Cc1cc(C(=O)COC(=O)c2ccccc2O)c(C)n1Cc1cccs1,inactive
12,CCN(CC)c1ccc(NC(=O)CN2C(=O)CSc3ncccc32)c(C)c1,inactive
13,Cc1c(C)c2ccc(OCC(=O)Nc3ccccn3)c(C)c2oc1=O,inactive
14,Oc1ccc(-c2n[nH]c(C(F)(F)F)c2-c2ccccc2)c(O)c1,inactive
15,CC1Cc2cc(S(=O)(=O)N3CCN(c4ccc(Cl)cc4)CC3)ccc2N1C(=O)C1CC1 (stereo not drawn),inactive
16,Cc1ccc(NC(=O)c2cc(S(=O)(=O)NCCC3=CCCCC3)ccc2F)cc1F,inactive
17,O=C(Nc1nc(-c2ccccc2)cs1)C1CCCCN1S(=O)(=O)c1ccccc1 (stereo not drawn),inactive
18,O=C(c1n[nH]c(=O)c2ccccc12)N1CCN(C2c3ccccc3-c3ccccc32)CC1,inactive
